The text below walks through data of PubChem BioAssay AID720633 (The Scripps Research Institute Molecular Screening Center, 2013).

The list shows a part of the results. Unmarked numbers belong to inactive results.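 How the source made its calls: active means inhibition above the cutoff, the mean of compounds lying between the control bounds plus 3 SD of those compounds (cut at about 17% in these data); inactive means the rest.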

Fibrinogen beta chain (Homo sapiens), sequence (P02675 whole entry, looked up): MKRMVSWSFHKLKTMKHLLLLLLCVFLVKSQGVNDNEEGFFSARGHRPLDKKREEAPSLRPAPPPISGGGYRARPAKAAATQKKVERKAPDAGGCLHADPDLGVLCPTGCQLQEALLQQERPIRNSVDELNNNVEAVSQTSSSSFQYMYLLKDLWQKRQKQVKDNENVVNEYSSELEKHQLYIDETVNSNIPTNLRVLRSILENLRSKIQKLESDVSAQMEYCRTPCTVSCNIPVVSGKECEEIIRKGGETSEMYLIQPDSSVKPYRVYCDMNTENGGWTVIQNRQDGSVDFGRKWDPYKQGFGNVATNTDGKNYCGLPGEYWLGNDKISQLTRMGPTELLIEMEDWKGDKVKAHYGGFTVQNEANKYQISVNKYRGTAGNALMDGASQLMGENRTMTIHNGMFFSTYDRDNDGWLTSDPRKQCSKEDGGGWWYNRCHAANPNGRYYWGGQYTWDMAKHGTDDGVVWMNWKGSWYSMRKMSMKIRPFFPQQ

The assay addresses Fibrinogen beta chain (Homo sapiens) (UniProt P02675). Put plainly: DD(E) binders in alternate-peptide displacement assay, confirmation, counter-screen for fibrin DD(E)-Tn7 binding project, biochemical, fluorescence polarization, human fibrin (AID 720633).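 Further: 0% = median of compound sample wells and 100% = excess unlabeled Aha-Tn7 peptide.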 The conditions noted are these: TRITC-Tn7 probe displacement, at 8.3 µM, stronger effect = higher value. (A counterscreen serves to expose hits that act by an unwanted route or on another target.)
The inhibition is the change of the read-out against control, counted positive when it falls. As to `Cn1c(CC(=O)NNC(=O)c2ccccc2F)nc2ccccc21`, the inhibition is -5.95%.
The same measure for `CC(C)(C)c1cc(CN2CCN(CCC#N)CC2)cc(C(C)(C)C)c1O`: 0.66%; for `c1cc(-c2nn[nH]n2)ccc1CN1CCCCC1`: -9.04%; for `Cc1cc2nc3c(=O)n(Cc4ccccc4)c(=O)[nH]c3nc2cc1N`: -4.98%.
The same measure for `Cc1cc2nc3c(=O)[nH]c(=O)nc-3n(C[C@H](O)[C@H](O)[C@H](O)CO)c2cc1C`: 12.4%; for `O=C(NCc1ccccc1)c1cccc(NC(=O)C2CCCCC2)c1`: 0.56%.
The same measure for `O=C(COC(=O)c1ccc([N+](=O)[O-])cc1Cl)NC(=O)c1ccccc1`: 1.45%.
`Cc1nn(C)cc1N1C(=O)c2cccc3c(N)ccc(c23)C1=O`: the inhibition was 1.67%.
Next, `Cc1nnc2n1N=C(c1ccc3c(c1)NC(=O)CO3)CS2`: -7.74%; `O=C(Nc1ccon1)c1sc2ccccc2c1Cl`: -2.1%; `C#CCNc1ccc(C(=O)OCC)cc1`: 4.2%.
Regarding `O=C(/C=C/c1ccccc1[N+](=O)[O-])NCC1CCCO1` (centres undefined), the inhibition is 6.91%.
The same measure for `CN1C(=O)c2cccc3c(N)ccc(c23)C1=O`: 8.6%; for `CN1c2ccc(C=O)c3c(C=O)ccc(c23)N(C)C1(C)C`: -6.98%; for `COc1ccc(N=Nc2c(-c3ccc(OC)cc3)[nH]oc2=O)cc1`: -6.55%.
Next, `COc1cc(C(=S)N2CCOCC2)ccc1O`: 6.48%; `COc1ccc(S(=O)(=O)c2c[nH]c(=S)[nH]c2=O)cc1Cl`: -4.35%.
With `COc1ccc(-c2nc(CCNC(=O)c3ccc(Br)o3)cs2)cc1`, the inhibition was -3.63%.
Next, `OC(c1ccccc1)c1nc(-c2cnc3ccccc3c2)cs1` (centres undefined): 3.54%; `O=C(CSc1nnc(-c2ccccn2)n1-c1ccc(Cl)cc1)Nc1ccccc1-c1ccccc1`: -2.23%; `CCOc1ccc(Nc2oc(Cc3ccccc3)nc2C#N)cc1`: -10.1%.
With `COc1cccc(N2CC(NS(=O)(=O)c3cccs3)CC2=O)c1` (centres undefined), the inhibition was -2.24%.
The same measure for `Oc1ccc2ccc3cccc[n+]3c2c1`: -23.9%; for `O=C(COC(=O)/C=C/c1ccc(OC(F)F)cc1)NC1CCCCC1`: 6.67%.
